Measurements published in PubChem BioAssay AID1159580 (chemical genetic matrix, 2015).
The whole screen tested about 5,500 compounds, of which about 2,000 (36%) were called active. Inconclusive results (about 18%) are left out. No stated cut-off is given here; in the data, active means normalized growth mostly below about 0.91 (no sharp cut-off); inconclusive means no clear call, values can overlap the other calls; inactive means mostly above about 0.92. The list shows a part of the results.

Test: chemical genetic growth profiling, strain panel (AID 1159580);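 further: tested at 20 µM; growth read once vehicle control cultures reached saturation at 30 °C; 1 = growth at the plate median or of vehicle wells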
Conditions: S. cerevisiae deletion strains, growth OD
[1] = locus YBL105C, strain PKC1, stronger effect = lower value
[2] = locus YBR135W, strain CKS1, stronger effect = lower value
[3] = locus YBR136W, strain MEC1, stronger effect = lower value
[4] = locus YBR160W, strain CDC28, stronger effect = lower value
[5] = locus YDL017W, strain CDC7, stronger effect = lower value
[6] = locus YDL028C, strain MPS1, stronger effect = lower value
[7] = locus YDL108W, strain KIN28, stronger effect = lower value
[8] = locus YDL214C, strain PRR2, stronger effect = lower value
[9] = locus YDR052C, strain DBF4, stronger effect = lower value
[10] = locus YDR226W, strain ADK1, stronger effect = lower value
[11] = locus YDR477W, strain SNF1, stronger effect = lower value
[12] = locus YER123W, strain YCK3, stronger effect = lower value
[13] = locus YER133W, strain GLC7, stronger effect = lower value
[14] = locus YFR003C, strain YPI1, stronger effect = lower value
[15] = locus YFR019W, strain FAB1, stronger effect = lower value
[16] = locus YFR028C, strain CDC14, stronger effect = lower value
[17] = locus YGR040W, strain KSS1, stronger effect = lower value
[18] = locus YGR052W, strain FMP48, stronger effect = lower value
[19] = locus YGR092W, strain DBF2, stronger effect = lower value
[20] = locus YHR030C, strain SLT2, stronger effect = lower value
[21] = locus YHR079C, strain IRE1, stronger effect = lower value
[22] = locus YHR082C, strain KSP1, stronger effect = lower value
[23] = locus YHR205W, strain SCH9, stronger effect = lower value
[24] = locus YIL147C, strain SLN1, stronger effect = lower value
[25] = locus YJL095W, strain BCK1, stronger effect = lower value
[26] = locus YJL157C, strain FAR1, stronger effect = lower value
[27] = locus YJR016C, strain ILV3, stronger effect = lower value
[28] = locus YJR066W, strain TOR1 (second series), stronger effect = lower value
[29] = locus YJR066W, strain TOR1, stronger effect = lower value
[30] = locus YKL048C, strain ELM1, stronger effect = lower value
[31] = locus YKL067W, strain YNK1, stronger effect = lower value
[32] = locus YKL101W, strain HSL1, stronger effect = lower value
[33] = locus YKL203C, strain TOR2, stronger effect = lower value
[34] = locus YLR113W, strain HOG1, stronger effect = lower value
[35] = locus YLR133W, strain CKI1, stronger effect = lower value
[36] = locus YLR403W, strain SFP1, stronger effect = lower value
[37] = locus YML070W, strain DAK1, stronger effect = lower value
[38] = locus YMR001C, strain CDC5, stronger effect = lower value
[39] = locus YMR205C, strain PFK2 (second series), stronger effect = lower value
[40] = locus YNL006W, strain LST8, stronger effect = lower value
[41] = locus YNL020C, strain ARK1, stronger effect = lower value
[42] = locus YNL161W, strain CBK1, stronger effect = lower value
[43] = locus YNL183C, strain NPR1, stronger effect = lower value
[44] = locus YNL207W, strain RIO2, stronger effect = lower value
[45] = locus YNL222W, strain SSU72, stronger effect = lower value
[46] = locus YNL307C, strain MCK1 (second series), stronger effect = lower value
[47] = locus YOL136C, strain PFK27, stronger effect = lower value
[48] = locus YOR061W, strain CKA2, stronger effect = lower value
[49] = locus YOR119C, strain RIO1, stronger effect = lower value
[50] = locus YOR231W, strain MKK1, stronger effect = lower value
[51] = locus YOR329C, strain SCD5, stronger effect = lower value
[52] = locus YPL031C, strain PHO85, stronger effect = lower value
[53] = locus YPL153C, strain RAD53, stronger effect = lower value
[54] = locus YPL204W, strain HRR25, stronger effect = lower value
[55] = locus YPL209C, strain IPL1, stronger effect = lower value
[56] = locus YPL256C, strain CLN2, stronger effect = lower value
[57] = locus YPR025C, strain CCL1, stronger effect = lower value
[58] = locus YPR106W, strain ISR1, stronger effect = lower value
[59] = locus YPR111W, strain DBF20, stronger effect = lower value
[60] = strain NNK1, stronger effect = lower value

Measured: normalized growth

Oc1c(Br)cc(Br)cc1/C=N\n1cnnc1
inactive: locus YAR019C, strain CDC15, stronger effect = lower value 0.938 | [1] 0.942 | [2] 0.943 | [3] 0.943 | [4] 0.958 | [5] 0.943 | [6] 0.941 | locus YDL101C, strain DUN1, stronger effect = lower value 0.915 | [7] 0.945 | locus YDL132W, strain cdc53, stronger effect = lower value 0.947 | [9] 0.947 | locus YDR054C, strain cdc34, stronger effect = lower value 0.933 | [10] 0.947 | locus YFL009W, strain cdc4, stronger effect = lower value 0.954 | locus YFL029C, strain CAK1, stronger effect = lower value 0.949 | [14] 0.945 | [15] 0.791 | [16] 0.958 | [24] 0.907 | [27] 0.951 | [28] 0.728 | locus YKL193C, strain SDS22, stronger effect = lower value 0.943 | [38] 0.903 | locus YMR277W, strain FCP1, stronger effect = lower value 0.931 | [40] 0.927 | [42] 0.944 | [44] 0.942 | [45] 0.944 | locus YOL078W, strain AVO1, stronger effect = lower value 0.926 | [51] 0.934 | [55] 0.95 | [57] 0.946 | [58] 0.918 | [59] 0.918 | strain TSCII, stronger effect = lower value 0.938
active: [8] 0.588 | [11] 0.308 | [12] 0.452 | [13] 0.483 | [17] 0.391 | [18] 0.323 | [19] 0.116 | [20] 0.307 | [21] 0.246 | [22] 0.32 | [23] 0.0783 | [25] 0.26 | [26] 0.412 | [29] 0.287 | [30] 0.289 | [31] 0.503 | [32] 0.225 | [33] 0.244 | [34] 0.369 | [35] 0.305 | [36] 0.122 | [37] 0.606 | [39] 0.355 | [41] 0.259 | [43] 0.354 | [46] 0.138 | [47] 0.517 | [48] 0.15 | [49] 0.237 | [50] 0.316 | [52] 0.303 | [53] 0.416 | [54] 0.348 | [56] 0.462 | [60] 0.289

Oc1c(Br)cc(Br)cc1C=Nc1ccccn1
active: [8] 0.221 | [11] 0.417 | [12] 0.119 | [13] 0.288 | [15] 0.111 | [17] 0.437 | [18] 0.179 | [19] 0.16 | [20] 0.133 | [21] 0.135 | [22] 0.161 | [23] 0.118 | [25] 0.132 | [26] 0.165 | [28] 0.368 | [29] 0.141 | [30] 0.55 | [31] 0.213 | [32] 0.375 | [33] 0.348 | [34] 0.154 | [35] 0.165 | [36] 0.167 | [37] 0.113 | [39] 0.211 | [40] 0.895 | [41] 0.14 | [43] 0.146 | [46] 0.23 | [47] 0.116 | [48] 0.114 | [49] 0.341 | [50] 0.12 | [52] 0.296 | [53] 0.23 | [54] 0.304 | [56] 0.155
inactive: [1] 0.969 | [2] 0.965 | [3] 0.967 | [4] 0.965 | [5] 0.958 | [6] 0.96 | [7] 0.978 | [9] 0.968 | [10] 0.989 | [14] 0.952 | [16] 0.984 | [24] 0.965 | locus YJL128C, strain PBS2, stronger effect = lower value 0.937 | [27] 0.974 | [38] 0.962 | [42] 0.968 | [44] 0.965 | [45] 0.96 | [51] 0.963 | [55] 0.967 | [57] 0.968 | [58] 0.962 | [59] 0.953 | [60] 0.947
